This is an account of results in PubChem BioAssay AID1851 (National Center for Advancing Translational Sciences (NCATS), 2009).

Among all 16,000 compounds or so, about 2,600 (16%) were called active. Another 20% or so got no clear call; they are omitted. Calls come from the whole dose curve; as a rule, active = well fitted curve in the direction sought with a large enough effect; inconclusive = small, poorly fitted or top-dose-only effect, or effect the other way; inactive = no such curve, though single readings can be large or run the other way. What follows is part of a selection rich in actives, with near analogues and random picks from the rest.
% is set by controls: 0 for no effect and ±100 for the full control effect.

Cytochrome P450 2D6 (Homo sapiens), sequence (P10635 whole entry, looked up): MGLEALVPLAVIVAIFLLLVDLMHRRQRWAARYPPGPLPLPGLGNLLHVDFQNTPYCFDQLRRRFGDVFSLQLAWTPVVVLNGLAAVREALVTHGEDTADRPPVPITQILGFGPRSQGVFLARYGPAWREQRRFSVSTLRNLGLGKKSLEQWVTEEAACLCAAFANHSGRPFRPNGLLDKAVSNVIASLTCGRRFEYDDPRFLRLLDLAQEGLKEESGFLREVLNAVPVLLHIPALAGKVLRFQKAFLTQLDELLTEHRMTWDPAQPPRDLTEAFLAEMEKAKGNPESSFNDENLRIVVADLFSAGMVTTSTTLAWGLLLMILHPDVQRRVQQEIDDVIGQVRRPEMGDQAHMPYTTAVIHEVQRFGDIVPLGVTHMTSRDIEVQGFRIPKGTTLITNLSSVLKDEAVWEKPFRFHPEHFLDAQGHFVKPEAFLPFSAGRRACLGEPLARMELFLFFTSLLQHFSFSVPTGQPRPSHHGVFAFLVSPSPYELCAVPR

The assay concerns the target Cytochrome P450 2D6 (Homo sapiens) (UniProt P10635). The assay is described as follows: Cytochrome panel assay with activity outcomes. To be noted: recombinant CYP, pro-luciferin dealkylation, luminescence, p450-cyp2d6; series mostly up to 57.1 µM; activity, negative = inhibition: at the top concentration.
As usually defined, the AC50 is the concentration giving half of the maximal activity seen. For the molecule `CC[N+](C)(C)c1cccc(O)c1`, the AC50 result was “inactive”.
With `CCC(COC(=O)NC)NC(=O)Oc1ccccc1` (stereo unspecified), the “activity, negative = inhibition” value was -14% (inactive).
For `c1cncc(CNc2cc(-c3ccc4c(c3)OCO4)ncn2)c1`, the AC50 was 20000 nM (active).
As for `N[C@@H](Cc1ccccc1)P(=O)(O)O`, the activity, negative = inhibition was -3.26% [at 11.4 µM] (inactive).
Regarding `NC(N)=Nc1ccc2[nH]c3c(c2c1)C[C@]1(O)[C@@H]2Cc4ccc(O)c5c4[C@]1(CCN2CC1CC1)[C@H]3O5`, the “activity, negative = inhibition” value is 2.41% (inactive).
Same read-out and setting: in the case of `C[C@@H]1[C@@H](C)N1C[C@H](O)Cn1ccnc1[N+](=O)[O-]` (stereo partly specified) it was 4.54% [at 11.4 µM] (inactive); in that of `CC(C)[C@@]1(NC(=O)[C@@H]2C[C@H]3c4cccc5[nH]cc(c45)C[C@@H]3N(C)C2)O[C@@]2(O)[C@H]3CCCN3C(=O)[C@H](Cc3ccccc3)N2C1=O`, -17.1% (inactive); in that of `C[C@H]1CC[C@@]2(NC1)O[C@@H]1C[C@@H]3[C@@H]4CC=C5C[C@@H](O)CC[C@]5(C)[C@@H]4CC[C@]3(C)[C@H]1[C@@H]2C`, 7.13% [at 11.4 µM] (inactive).
In the case of `CCCc1cc2c(n1Cc1ccc(C)cc1)C(C)C1CN(C(=O)c3ccccc3)C(C)(C(=O)OC)C21` (stereo unspecified), the “activity, negative = inhibition” value was -18% (inactive).
In the case of `CN1C(=O)COc2c(C(=O)N[C@@H]3CN4CCC3CC4)cc(Cl)cc21`, the “activity, negative = inhibition” value is 6.82% (inactive).
Regarding `COC(=O)C1(C)C=C2C(=C(C)C(=O)C2C)CN1` (stereo unspecified), the “activity, negative = inhibition” value was -5.73% (inactive).
Regarding `NCCc1c[nH]c2ccc(O)cc12`, the “activity, negative = inhibition” value was -15.6% (inactive).
For `CCOC(=O)c1ncn2c1CN(C)C(=O)c1cc(F)ccc1-2`, the “activity, negative = inhibition” value was -7.93% (inactive).
As to `CN1[C@@H](CC(=O)c2ccccc2)CCC[C@@H]1C[C@@H](O)c1ccccc1`, the AC50 was 79.4 nM (active).
Turning to `N#CCCCC[N+]12CN3CN(CN(C3)C1)C2`, the activity, negative = inhibition is 1.51% [at 11.4 µM] (inactive).
Turning to `O=C1CN=C(c2cccs2)c2c(sc3c2CCCC3)N1`, the AC50 is 1000 nM (active).
`C[C@@H](COc1ccccc1)N(CCCl)Cc1ccccc1`: the concentration at half-maximal activity (AC50) is 1580 nM (active).
Turning to `O=[As](O)(O)c1ccc(N=Nc2ccc(O)cc2)cc1`, the activity, negative = inhibition is 2.25% [at 11.4 µM] (inactive).
For `Nc1nc(N)c(N=Nc2ccc([As](=O)(O)O)cc2)c(=O)[nH]1`, the activity, negative = inhibition was 13.1% [at 11.4 µM] (inactive).
Regarding `CN(C)CCCNc1c2c(nc3ccc(Cl)cc13)CCCC2`, the activity, negative = inhibition is 9.14% [at 11.4 µM] (inactive).
On the same count and under the same terms, in the case of `CC(C)[C@@]1(NC(=O)[C@@H]2C[C@H]3c4cccc5[nH]cc(c45)C[C@@H]3N(C)C2)O[C@]2(O)[C@H]3CCCN3C(=O)CN2C1=O` it was -18.7% [at 25.6 µM] (inactive); in that of `O=C(O)[C@H]1[C@H](C(=O)O)[C@H]2CC[C@@H]1O2`, 2.98% (inactive).
`CCC(=O)O[C@@](Cc1ccccc1)(c1ccccc1)[C@@H](C)CN(C)C`: the AC50 is 7940 nM (active).
For the molecule `CN1[C@@H](C[C@@H](O)c2ccccc2)CCC[C@@H]1C[C@H](O)c1ccccc1`, the AC50 was 631 nM (active).
As to `c1ccc(CN2CCC3(CCNCC3)CC2)cc1`, the AC50 entry is “inactive”.
Consider `CCOC(=O)c1[nH]c(C)c(C(=O)N2CCC3(CC2)OCCO3)c1C`, for which the “activity, negative = inhibition” value was 8.23% (inactive).
For `O=C(O)CP(=O)(O)c1ccc(Cl)cc1`, the “activity, negative = inhibition” value was 9.45% (inactive).
For `CC(=NCCN1CCOCC1)c1c(O)n(Cc2ccccc2)c(=O)[nH]c1=O`, the “activity, negative = inhibition” value is -0.802% (inactive).
Consider `CC1=NN(c2ccc(S(=O)(=O)O)cc2C)C(=[OH+])[C@H]1N=Nc1cc(S(=O)(=O)O)ccc1C(=O)O.O.[Cr]`, for which the “activity, negative = inhibition” value was -4.46% [at 11.4 µM] (inactive).
Consider `Cc1cc(C)nc(NC2=NCCS2)n1`, for which the “activity, negative = inhibition” value was 1.02% (inactive).
Consider `CCOC(=O)C1Cc2c([nH]c3ccccc23)CN1` (stereo unspecified), for which the AC50 was 12600 nM (active).
With `N[C@H](Cc1o[nH]c(=O)c1Cl)C(=O)O`, the AC50 was 158 nM (active).
On to `Oc1ccc2c3c1O[C@@H]1c4[nH]c5c(c4C[C@@]4(O)[C@@H](C2)N(CC2CC2)CC[C@]314)C[C@]1(O)[C@@H]2Cc3ccc(O)c4c3[C@@]1(CCN2CC1CC1)[C@H]5O4`, for which the “activity, negative = inhibition” value is -4.66% (inactive).
Turning to `O=NN(Cc1ccc(Cl)cc1)[C@@H](C(=O)O)c1ccccc1`, the activity, negative = inhibition is 6.33% [at 11.4 µM] (inactive).
As for `O=C1NC(=O)N(CCNc2ncc(C(F)(F)F)cc2Cl)C(=O)C1/C=N/OCc1c(F)cccc1Cl` (stereo unspecified), the AC50 entry is “inactive”.
As to `CN1[C@@H]2CC[C@H]1CC(O)C2` (stereo partly specified), the AC50 entry was “inactive”.
Turning to `N#Cc1cccc(NC(=O)N2CCCC3(CCN(C(=O)Oc4ccccc4)CC3)C2)c1`, the “activity, negative = inhibition” value is -9.57% (inactive).
With `NC(=O)COc1c(F)cc(SCCNS(=O)(=O)c2ccccc2)cc1F`, the “activity, negative = inhibition” value is 1.88% (inactive).
For `CC(O)(CS(=O)(=O)c1ccccc1)C(=O)Nc1cccc(C(F)(F)F)c1` (stereo unspecified), the “activity, negative = inhibition” value was -1.04% (inactive).
`COC(=O)N1CCC2(CCCN(C)C2)CC1`: the “activity, negative = inhibition” value is -15% (inactive).
As to `O=[N+]([O-])c1cc(-c2ccc([As](=O)(O)O)cc2)ccc1[As](=O)(O)O`, the activity, negative = inhibition is 14% [at 11.4 µM] (inactive).
On to `C=C1C/C(=C\C)C(=O)O[C@@H]2CCN3CC=C(COC(=O)[C@@]1(C)O)[C@H]23`, for which the activity, negative = inhibition is 3.61% [at 25.6 µM] (inactive).
The same measure, in the same setting: the result for `Cn1c(O)c(C(c2ccccn2)c2c(O)n(C)c(=S)n(C)c2=O)c(=O)n(C)c1=S` reads 16.6% (inactive); that for `CC(C)NC(=O)N1CCC2(CC1)CCN(C(=O)Oc1ccccc1)CC2`, -2.03% (inactive); that for `Cn1c(=O)c2[nH]cnc2n(C)c1=O.[CH2-][C@H](Cc1cccc2cc(C(=O)O)c(=O)oc12)OC.[Hg].[OH-]`, 10.9% [at 11.4 µM] (inactive).
On to `O[C@@H]1[C@@H]2c3cc4c(cc3CN3CCC(=C[C@@H]1O)[C@H]23)OCO4`, for which the AC50 was 3980 nM (active).
`COc1ccc(C2SCC(=O)Nc3c2c(C)nn3-c2ccccc2)cc1OC` (stereo unspecified): the “activity, negative = inhibition” value was 1.57% (inactive).
Turning to `CCCCN(CCCC)CCC(O)c1cc2c(Cl)cc(Cl)cc2c2cc(C(F)(F)F)ccc12` (stereo unspecified), the AC50 is 3980 nM (active).
On the same count and under the same terms, in the case of `CC(C)CN1CCC2(CC1)CCN(S(C)(=O)=O)CC2` it was 794 nM (active).
As for `O=C(C1CC(=O)N(C2CCCC2)C1)N1CCC2(CC1)OCCO2` (stereo unspecified), the “activity, negative = inhibition” value is 13.9% (inactive).
The same measure, in the same setting: the result for `C=CCN1CC[C@@]23c4c5ccc(O)c4O[C@H]2/C(=N\N=C2/CC[C@@]4(O)[C@H]6Cc7ccc(O)c8c7[C@@]4(CCN6CC=C)[C@@H]2O8)CC[C@]3(O)[C@@H]1C5` reads -18.6% (inactive).
`NC(N)=Nc1ccc2[nH]c3c(c2c1)C[C@]1(O)[C@@H]2Cc4ccc(O)c5c4[C@]1(CCN2CC1CC1)[C@@H]3O5`: the “activity, negative = inhibition” value was 8.91% (inactive).
On the same count and under the same terms, in the case of `CC(C)[C@]1(O)[C@@H](OC(=O)c2ccc[nH]2)[C@]2(O)[C@@]3(C)C[C@@]4(O)O[C@@]5([C@H](O)[C@@H](C)CC[C@]35O)[C@]2(O)[C@]41C` it was 9.77% [at 11.4 µM] (inactive); in that of `O=C1Nc2ccc(I)cc2/C1=C/c1cc(Br)c(O)c(Br)c1`, 5.11% (inactive).
Consider `S=C=Nc1cccc(C2(N3CCCCC3)CCCCC2)c1`, for which the AC50 is 10000 nM (active).
With `CC(=O)OCC(=O)[C@@H]1CC[C@H]2[C@H]3CC[C@H]4C[C@@H](O)CC[C@]4(C)[C@@H]3C(=O)C[C@@]12C`, the “activity, negative = inhibition” value is 3.28% [at 25.6 µM] (inactive).
Consider `CCC(CC)C(=O)NC1CCSC1=O` (stereo unspecified), for which the “activity, negative = inhibition” value is 0.616% (inactive).
`CCOc1ccc2c(c1)C(C)=CC(C)(C)N2`: the AC50 was 2510 nM (active).
As for `OC1(c2ccc(F)cc2)CCNC1` (stereo unspecified), the “activity, negative = inhibition” value is -4.2% (inactive).
The same measure, in the same setting: in the case of `N[C@H](Cc1ccc2oc3cc(=O)c4ccccc4c-3nc2c1)C(=O)O` it was -14.6% [at 11.4 µM] (inactive); in that of `O=C(O)[C@@H](O)[C@@H](O)[C@@H]1[O][Sb][O][C@@H]1CO`, 12.5% [at 11.4 µM] (inactive).
